PubChem BioAssay (NCATS)
“And” between values parts separate entries of the source, which are not always exact repeats. Equal entries are not always repeated. Results filed as inconclusive are left out. The source made the active and inactive calls. Calls come from the whole dose curve; as a rule, active = well fitted inhibition curve with a large enough effect; inconclusive = small, poorly fitted or top-dose-only effect; inactive = flat fitted curve, though single readings scatter.

Test: P-glycoprotein substrates identified in KB-8-5-11 adenocarcinoma cell line, qHTS therapeutic library screen (AID 1346987); note: nearly all actives have a fitted effect of over 65% in size
Conditions: KB-8-5-11 (P-gp overexpressing) viability, CellTiter-Glo, 72 h; series mostly up to 44.5 µM; activity change, negative = cytotoxicity: at the top concentration
Method in brief: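 Human cervical adenocarcinoma KB-8-5-11 cells, selected in colchicine to over-express P-gp and assayed without it, were exposed for 72 h to titrated compounds. An ATP-based luminescent viability signal gave AC50.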
% is set by controls: 0 for no effect and ±100 for the full control effect; potency is the fitted concentration of half-maximal effect.

| SMILES | activity change, negative = cytotoxicity | Potency | outcome |
| --- | --- | --- | --- |
| COC1CC(=O)C23C(=O)NC(CC(C)C)C2C(C)C(C)=CC3/C=C(\C)CCCC1O (configuration not stated) | -12.3% [at 17.3 µM] (inactive) | – | – |
| CC(C)C(C)C(O)C1CC23CC(=O)C4(O)C(=C2CCC3C1C)C=CC1(O)CC(O)CCC14C (configuration not stated) | -3.25% [at 17.3 µM] (inactive) | – | – |
| CCC(C)[C@H]1O[C@]2(C=C[C@@H]1C)C[C@@H]1C[C@@H](C/C=C(\C)[C@@H](O[C@H]3C[C@H](OC)[C@@H](O[C@H]4C[C@H](OC)[C@H](NC(C)=O)[C@H](C)O4)[C@H](C)O3)[C@@H](C)/C=C/C=C3\CO[C@@H]4[C@H](O)C(C)=C[C@@H](C(=O)O1)[C@]34O)O2 (some centres not stated) | – | 5.17 µM (active) and 18.4 µM (active) | – |
| CCCCc1ccc(NS(=O)(=O)c2ccc(F)cc2)cc1 | -11.7% (inactive) | – | – |
| C=C(C)C(=O)O[C@H]1/C(C=O)=C\CC/C(CO)=C/[C@H]2OC(=O)C(=C)[C@@H]2[C@@H]1OC | 2.9% (inactive) | – | – |
| O=C(CN1C2=NCCN2c2ccccc21)c1ccc(-c2ccccc2)cc1 | – | 16.4 µM (active) | – |
| CC(C)CCNc1ncccc1C(=O)N1CCN(Cc2ccccc2)CC1 | -22.2% (inactive) | – | – |
| C[C@H]1C[C@H]2[C@@H]3CCC4=CC(=O)C=C[C@]4(C)[C@@]3(F)[C@@H](O)C[C@]2(C)[C@@]1(O)C(=O)CCl | -24.6% (inactive) | – | – |
| C/C=C\NC(=O)C1NC(=O)C(CC(N)=O)NC(=O)C(NC(=O)C(=O)C(C)CC)Cc2ccc(O)c(c2)-c2cccc3c2NC(=O)C3(O)C1O (configuration not stated) | – | – | inactive [at 17.3 µM] |
| O=C(NO)c1ccc(CC(=O)N(CCO)c2ccccc2)cc1 | – | – | inactive |
| O=c1nc(-c2ccccn2)sc2ccccc12 | -4.86% (inactive) | – | – |
| O=C(NCCCNc1nc(Nc2cccc(CN3CCOCC3)c2)ncc1C1CC1)C1CCC1 | – | 10.3 µM (active) | – |
